The nature of assay [1]: NCI Yeast Anticancer Drug Screen. Data for the rad50 strain (AID 155).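 Also: 0% = growth of vehicle-only cultures of the same strain.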 The note with it: S. cerevisiae rad50 strain growth inhibition, stronger effect = higher value. In short, it runs like this: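 DNA repair mutant yeast, compound exposure, growth read-out; inhibition is taken relative to vehicle.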
Assay [2] in a line: NCI Yeast Anticancer Drug Screen. Data for the mec2-1 strain (AID 157). The note with it: S. cerevisiae mec2-1 strain, stronger effect = higher value. In short, it runs like this:
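Test agents were screened against the mec2-1 yeast strain, with defined DNA repair or cell cycle alteration. Growth was scored as inhibition against vehicle-only controls.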

Assay [3] can be described thus: NCI Yeast Anticancer Drug Screen. Data for the sgs1 mgt1 strain (AID 161).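 Also: 0% = growth of cultures given vehicle only.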 The following applies: S. cerevisiae sgs1 mgt1 strain, stronger effect = higher value. In short, it runs like this: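 Genetically altered yeast, compound exposure, growth inhibition relative to vehicle.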
Assay [4] can be described thus: NCI Yeast Anticancer Drug Screen. Data for the cln2 rad14 strain (AID 165).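 Also: 0% = growth equal to vehicle treated cultures.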 The following applies: S. cerevisiae cln2 rad14 strain, stronger effect = higher value. An outline of the steps: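 Growth of compound-exposed yeast (cln2 rad14 genotype) measured and expressed as inhibition relative to vehicle.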
Assay [5] can be described thus: NCI Yeast Anticancer Drug Screen. Data for the bub3 strain (AID 167). The note with it: S. cerevisiae bub3 mutant strain, stronger effect = higher value. In short, it runs like this:
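In this screen, a yeast mutant lacking normal mitotic checkpoint function is challenged with compound. Relative growth versus vehicle gives the inhibition value.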

Assay [6] is described as follows: NCI Yeast Anticancer Drug Screen. Data for the mlh1 rad18 strain (AID 175). The note with it: S. cerevisiae mlh1 rad18 strain growth inhibition, stronger effect = higher value. An outline of the steps:
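In this whole-cell yeast screen, a strain with altered DNA damage repair is challenged with compound, and its growth is measured against matched vehicle-treated controls.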

The mark [7] stands for this setting: at 5.0 µM (retest, dose inferred, filed as 0.5).
Where [8] appears, read: at 50.0 µM (retest, dose inferred, filed as 5.0).

SMILES strings stand for the structures. Values joined by “and” are separate entries in the source; they are usually repeats but may differ in a detail not shown here. Equal entries are not always repeated. This is part of a sample that, as a whole, favours compounds with a hit. Of some 79,000 tested, about 15% had one in any assay. The source holds several records for some structures; these can differ, active in one and inactive in another. Active and inactive are the calls of the source. Rule as the data show it: active = growth inhibition above about 70%; inactive = the rest.

As for `O=NC1C(Br)C2CC1C1C(Cl)C(Cl)CC21` (stereo unspecified), the growth inhibition in assay [1] (setting [7]) is 6% (inactive); in assay [1] (setting [8]), 10% (inactive); in assay [1] (at 50.0 µM), 58.7% (inactive); in assay [2] (setting [7]), 12% (inactive); in assay [2] (setting [8]) it was 13% (inactive); in assay [2] (at 50.0 µM) it was 29.9% (inactive). Moreover, the growth inhibition was -5% (inactive) in assay [3] (setting [7]); 6% (inactive) in assay [3] (setting [8]); 76.8% (active) in assay [3] (at 50.0 µM); -2% (inactive) in assay [4] (setting [7]); -7% (inactive) in assay [4] (setting [8]); 44.1% (inactive) in assay [4] (at 50.0 µM). The growth inhibition is 1% (inactive) in assay [5] (setting [7]); -6% (inactive) in assay [5] (setting [8]); 10.1% (inactive) in assay [5] (at 50.0 µM); 25% (inactive) in assay [6] (setting [7]); 66% (inactive) in assay [6] (setting [8]); 49.2% (inactive) in assay [6] (at 50.0 µM).
In the case of `CN(C)c1ccc(/C=C/c2ccc3ccccc3[n+]2C)cc1`, the growth inhibition in assay [1] (setting [7]) is 1% (inactive); in assay [1] (setting [8]) it was 98% (active); in assay [1] (at 50.0 µM) it was 53.4% (inactive); in assay [2] (setting [7]) it was 3% (inactive); in assay [2] (setting [8]), 98% (active); in assay [2] (at 50.0 µM), 99% (active). The growth inhibition in assay [3] (setting [7]) was 11% (inactive); in assay [3] (setting [8]), 97% (active); in assay [3] (at 50.0 µM), 46.2% (inactive); in assay [4] (setting [7]), 3% (inactive); in assay [4] (setting [8]), 98% (active); in assay [4] (at 50.0 µM), 98% (active). Also, the growth inhibition was -9% (inactive) in assay [5] (setting [7]); 99% (active) in assay [5] (setting [8]); 84.2% (active) in assay [5] (at 50.0 µM); -15% (inactive) in assay [6] (setting [7]); 98% (active) in assay [6] (setting [8]); 98.3% (active) in assay [6] (at 50.0 µM).
Consider `CNC(=O)N(C)CN(C)C(=O)NC`, for which the growth inhibition in assay [1] (setting [7]) was 0% (inactive); in assay [1] (setting [8]) it was 9% (inactive); in assay [1] (at 50.0 µM), 17.1% (inactive) and 17.2% (inactive); in assay [2] (setting [7]), -1% (inactive); in assay [2] (setting [8]), 2% (inactive); in assay [2] (at 50.0 µM), -11.9% (inactive) and 17.7% (inactive). The growth inhibition was -3% (inactive) in assay [3] (setting [7]); 7% (inactive) in assay [3] (setting [8]); 4% (inactive) and 19.8% (inactive) in assay [3] (at 50.0 µM); -4% (inactive) in assay [4] (setting [7]); -9% (inactive) in assay [4] (setting [8]); 26.8% (inactive) and 18.6% (inactive) in assay [4] (at 50.0 µM). Also, the growth inhibition in assay [5] (setting [7]) was -5% (inactive); in assay [5] (setting [8]), -8% (inactive); in assay [5] (at 50.0 µM), 2.8% (inactive) and -19.9% (inactive); in assay [6] (setting [7]) it was -5% (inactive); in assay [6] (setting [8]), 7% (inactive); in assay [6] (at 50.0 µM), 3.75% (inactive) and 40.1% (inactive).
`O=C(O)CSCc1ccc(Cl)cc1`: the growth inhibition is -2% (inactive) in assay [1] (setting [7]); 1% (inactive) in assay [1] (setting [8]); 3.7% (inactive) in assay [1] (at 50.0 µM); 2% (inactive) in assay [2] (setting [7]); -3% (inactive) in assay [2] (setting [8]); -32.9% (inactive) in assay [2] (at 50.0 µM). The growth inhibition is 2% (inactive) in assay [3] (setting [7]); 1% (inactive) in assay [3] (setting [8]); -9.3% (inactive) in assay [3] (at 50.0 µM); 0% (inactive) in assay [4] (setting [7]); -7% (inactive) in assay [4] (setting [8]); 29.3% (inactive) in assay [4] (at 50.0 µM). Moreover, the growth inhibition in assay [5] (setting [7]) is 2% (inactive); in assay [5] (setting [8]), 4% (inactive); in assay [5] (at 50.0 µM), 6.1% (inactive); in assay [6] (setting [7]), -1% (inactive); in assay [6] (setting [8]), -3% (inactive); in assay [6] (at 50.0 µM) it was -6.45% (inactive).
As for `O=C(/C=C/c1ccccn1)c1ccccc1`, the growth inhibition in assay [1] (setting [7]) is 4% (inactive); in assay [1] (setting [8]) it was 59% (inactive); in assay [1] (at 50.0 µM), 9.35% (inactive) and 16.2% (inactive); in assay [2] (setting [7]) it was -13% (inactive); in assay [2] (setting [8]), 28% (inactive); in assay [2] (at 50.0 µM) it was 40% (inactive) and 16.4% (inactive). In addition, the growth inhibition in assay [3] (setting [7]) was -1% (inactive); in assay [3] (setting [8]), 56% (inactive); in assay [3] (at 50.0 µM), 44.7% (inactive) and 24.4% (inactive); in assay [4] (setting [7]), 5% (inactive); in assay [4] (setting [8]), 11% (inactive); in assay [4] (at 50.0 µM), 7.2% (inactive) and 26.9% (inactive). Also, the growth inhibition in assay [5] (setting [7]) is -5% (inactive); in assay [5] (setting [8]), 23% (inactive); in assay [5] (at 50.0 µM), 47.2% (inactive) and 39.9% (inactive); in assay [6] (setting [7]) it was -1% (inactive); in assay [6] (setting [8]), 29% (inactive); in assay [6] (at 50.0 µM), 80.7% (active) and 21.1% (inactive).
As to `O=C1C=C(c2c(O)ccc3ccccc23)c2ccccc2C1=O`, the growth inhibition in assay [1] (setting [7]) is 48% (inactive) and 29% (inactive); in assay [1] (setting [8]), 98% (active); in assay [1] (at 50.0 µM), 98.9% (active) and 85.8% (active); in assay [2] (setting [7]), 73% (active) and 21% (inactive); in assay [2] (setting [8]) it was 99% (active) and 98% (active); in assay [2] (at 50.0 µM) it was 98.8% (active) and 85% (active). The growth inhibition in assay [3] (setting [7]) was 80% (active) and 40% (inactive); in assay [3] (setting [8]), 98% (active); in assay [3] (at 50.0 µM), 84.8% (active) and 89.8% (active); in assay [4] (setting [7]), 59% (inactive) and 36% (inactive); in assay [4] (setting [8]) it was 99% (active) and 98% (active); in assay [4] (at 50.0 µM), 98.7% (active) and 89.3% (active). Also, the growth inhibition in assay [5] (setting [7]) was 46% (inactive) and 40% (inactive); in assay [5] (setting [8]), 99% (active) and 97% (active); in assay [5] (at 50.0 µM), 98.7% (active) and 90.3% (active); in assay [6] (setting [7]), 94% (active) and 73% (active); in assay [6] (setting [8]), 98% (active) and 97% (active); in assay [6] (at 50.0 µM) it was 98.7% (active) and 90.2% (active).
On to `CC1=C(C(=O)Nc2c(C)cccc2C)C(c2ccc3c(c2)OCO3)C(C(=O)Nc2c(C)cccc2C)=C(C)N1`, for which the growth inhibition is 25% (inactive) in assay [1] (setting [7]); 25% (inactive) in assay [1] (setting [8]); 81.9% (active) in assay [1] (at 50.0 µM); 19% (inactive) in assay [2] (setting [7]); 19% (inactive) in assay [2] (setting [8]); 86.9% (active) in assay [2] (at 50.0 µM). The growth inhibition was 4% (inactive) in assay [3] (setting [7]); 4% (inactive) in assay [3] (setting [8]); 85.7% (active) in assay [3] (at 50.0 µM); 16% (inactive) in assay [4] (setting [7]); 16% (inactive) in assay [4] (setting [8]); 79.5% (active) in assay [4] (at 50.0 µM). For the same molecule, the growth inhibition was 6% (inactive) in assay [5] (setting [7]); 6% (inactive) in assay [5] (setting [8]); 87.5% (active) in assay [5] (at 50.0 µM); 7% (inactive) in assay [6] (setting [7]); 7% (inactive) in assay [6] (setting [8]); 82.7% (active) in assay [6] (at 50.0 µM).
